Screen size: about 320,000 compounds; about 560 (0.17%) were called active.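 The calls were made as follows: active = inhibition above the campaign's mean inhibition across all tested compounds plus 3 SD (cut at about 9.5% in these data); inactive = the rest.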 The entries come from a sample that favours actives as a whole.
These compounds were tested against Serine/threonine-protein phosphatase 5 (Homo sapiens) (UniProt P53041) (assay: inhibition of human PP5 catalytic activity – biochemical, fluorescence, primary screen (AID 1987;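 also: 0% = DMSO only and 100% = 100 µM cantharidin control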)). Conditions: purified PP5c, OMFP substrate fluorescence; at 6.7 µM; stronger effect = higher value.
Serine/threonine-protein phosphatase 5 (Homo sapiens), sequence (P53041 whole entry, looked up): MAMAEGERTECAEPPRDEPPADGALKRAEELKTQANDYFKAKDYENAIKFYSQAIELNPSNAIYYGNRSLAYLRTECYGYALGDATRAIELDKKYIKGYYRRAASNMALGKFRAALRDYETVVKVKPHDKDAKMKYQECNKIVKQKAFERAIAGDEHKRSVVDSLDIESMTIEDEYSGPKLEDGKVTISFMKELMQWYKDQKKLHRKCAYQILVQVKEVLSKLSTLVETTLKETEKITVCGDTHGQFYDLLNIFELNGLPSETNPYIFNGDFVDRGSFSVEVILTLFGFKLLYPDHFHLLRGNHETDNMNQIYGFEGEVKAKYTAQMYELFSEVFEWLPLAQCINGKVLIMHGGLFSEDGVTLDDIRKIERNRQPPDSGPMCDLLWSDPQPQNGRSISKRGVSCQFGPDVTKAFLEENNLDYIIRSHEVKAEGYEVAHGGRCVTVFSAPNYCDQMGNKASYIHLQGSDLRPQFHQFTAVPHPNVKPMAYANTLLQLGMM

SMILES	inhibition
Cc1cc(N2CCCC2=O)cc(C)c1S(N)(=O)=O	0.58% (inactive)
CNC(=S)NNC(=O)c1oc2nc(-c3ccccc3)cc(-c3ccco3)c2c1N	15% (active)
CC(C)Cn1cnc2c1c(=O)n(CC(=O)NN)c(=O)n2Cc1ccccc1	1.33% (inactive)
Cc1nc(CNS(=O)(=O)c2cc([N+](=O)[O-])ccc2C)cs1	-0.47% (inactive)
O=C(CSc1ncnc2sccc12)N1CCN(C(=O)c2cccs2)CC1	0.16% (inactive)
Cc1cccc(CCNC(=O)Cn2ncc3c([nH]c4ccc(C)cc43)c2=O)c1	-2.46% (inactive)
N#CCc1c(C#N)c(N)nc(N2CCCC2)c1C#N	2.12% (inactive)
Cc1cc(C)n(-c2nnc(N3CCN(c4ccccc4)CC3)nn2)n1	-0.74% (inactive)
C[C@@]12C(=O)N(c3cccc(Br)c3)C(=O)N1[C@H](c1ccc(Cl)cc1)[C@@H]1C(=O)N(C3CCCCC3)C(=O)[C@@H]12	9.7% (active)
CCC(C(=O)Nc1ncccn1)(C(F)(F)F)C(F)(F)F	-2.46% (inactive)
CC1(C)O[C@@H]2[C@H](O1)[C@@H](COS(=O)(=O)O)O[C@H]2n1cnc2c(=O)[nH]cnc21	0.9% (inactive)
COc1ccc(NC(=O)COC(=O)CNC(=O)C2CCCCC2)cc1	-1.03% (inactive)
Cc1ccc(N2CC(C(=O)N3CCC4(CC3)CC(=O)c3ccccc3O4)CC2=O)cc1C (configuration not stated)	-1.86% (inactive)
COc1ccccc1NS(=O)(=O)c1ccc(C)c(C(=O)NCC(c2ccco2)N(C)C)c1 (configuration not stated)	-1.06% (inactive)
O=C(N=C1SC2CS(=O)(=O)CC2N1c1cc(Cl)ccc1Cl)C1CC1 (configuration not stated)	-1.21% (inactive)
O=C(NCc1ccccc1)C1=C[C@@H](c2ccc(C(F)(F)F)cc2)C[C@@H](OCc2ccc(CO)cc2)O1	7.35% (inactive)
NCCCC[C@@H]1NC(=O)[C@H](CCC(=O)O)NC(=O)c2cc([N+](=O)[O-])cc(I)c2NCC[C@@H](C(N)=O)NC1=O	4.27% (inactive)
Cc1ccc(Nc2nc(N)nc(CSc3nnc(C)s3)n2)cc1	3.84% (inactive)
CN(C)c1ccc(C(CC(=O)O)C(=O)O)cc1 (configuration not stated)	0.86% (inactive)

SMILES	inhibition
CCCCn1c(N)c(N(CCC(C)C)C(=O)COC(=O)c2cccnc2OCC)c(=O)[nH]c1=O	0.18% (inactive)
Cc1cccc(N(C)C(=O)CN2C(=O)COc3ccc(S(=O)(=O)N4CCCCCC4)cc32)c1	5.32% (inactive)
Nc1nnc(SCC(=O)OCc2ccc(Cl)c(Cl)c2)s1	1.15% (inactive)
CC1(OC(=O)C2CCCC2)C(=O)C=C2C=C(c3ccc(C#N)cc3)OC=C2C1=O (configuration not stated)	-1.54% (inactive)
CSCC[C@H](NC(=O)N1CCn2c1nc1ccccc12)C(=O)NCc1ccc2c(c1)OCO2	-0.3% (inactive)
NNC(=O)c1oc2nc(-c3ccccc3)cc(-c3ccco3)c2c1N	-0.37% (inactive)
FC(F)(F)c1ccc2nnc(-c3c(Cl)cccc3Cl)n2c1	-1.13% (inactive)
CC(=O)c1c(C)[nH]c(C(=O)Nc2cc(S(=O)(=O)N(C)C)ccc2C)c1C	3.8% (inactive)
CN(CC(=O)NCc1ccc(Cl)cc1)S(=O)(=O)c1cccs1	3.27% (inactive)
CCc1nnc(NC(=O)c2cc(S(=O)(=O)N3CCCCC3)ccc2C)s1	3.35% (inactive)
Cc1cc(C(=O)COc2ccc(Br)cc2F)c(C)n1C1CC1	-1.78% (inactive)
COc1cc(/C=C2/SC(=S)N(Cc3ccccc3)C2=O)cc(OC)c1O	10.8% (active)
CCOC(=O)Nc1ccc2c(c1)N(C(=O)CCN1CCN(CCO)CC1)c1ccccc1CC2	2.46% (inactive)
CNc1nc(-c2ccccc2)cc(-c2ccccc2)n1	3.18% (inactive)
COc1cc(OC)cc(-c2cc3nc(C4CCN(C(=O)OC(C)(C)C)CC4)cc(=O)n3[nH]2)c1	-0.26% (inactive)
CN(c1ccccc1)S(=O)(=O)c1ccc(NC(=O)COc2ccccc2)cc1	10.2% (active)
O=C1Oc2ccccc2C(=O)/C1=C/c1ccccc1O	4.64% (inactive)
CN1CCN(C(=O)Cn2c(C(F)(F)F)nc3ccccc32)CC1	0.08% (inactive)
CC(C)CN(C(=O)Cn1c(=O)cnc2ccccc21)C1CCS(=O)(=O)C1 (configuration not stated)	-1.01% (inactive)

SMILES	inhibition
CCCCN(CCCC)CCCNC(=O)CN1C(=O)COc2ccc(S(=O)(=O)N3CCC(C)CC3)cc21	-1.56% (inactive)
CCN(CC)c1nc(-c2ccccc2)cc(C(F)(F)F)c1C#N	0.13% (inactive)
CN(C(=O)CN1C(=O)/C(=C/c2ccc(Cl)cc2)SC1=S)C1CCS(=O)(=O)C1 (configuration not stated)	2.22% (inactive)
O=S1(=O)CC/C(=N\Nc2ccc(F)cc2)c2ccsc21	1.6% (inactive)
COc1ccc(CCNC(=S)NC(=O)/C=C/c2ccc(C)cc2)cc1OC	1.62% (inactive)
CCOC(=O)Nc1ccc2c(c1)N(C(=O)CN1CCN3CCCC3C1)c1ccccc1CC2 (configuration not stated)	10.7% (active)
COC(=O)C1(C)CC1(c1ccccc1)c1ccccc1 (configuration not stated)	3.86% (inactive)
Cc1ccc(S(=O)(=O)N(c2cccc(C)c2)C2CCS(=O)(=O)C2)cc1 (configuration not stated)	0.29% (inactive)
O=C(NN1C(=O)C2C3C=CC(O3)C2C1=O)c1ccncc1 (configuration not stated)	-0.72% (inactive)
CC1Cc2cc(/C(O)=C3\C(=O)C(=O)N(Cc4cccnc4)C3c3ccccc3F)ccc2O1 (configuration not stated)	-0.96% (inactive)
CN(c1ccc(OCC(=O)O)cc1)S(=O)(=O)c1ccc2ccccc2c1	1% (inactive)
COC(=O)CCCC1=CC2=CC(=O)C(C)(OC(=O)c3cccs3)C(=O)C2=CN1CC1CC1 (configuration not stated)	5.3% (inactive)
O=C(O)C1CCC(CNS(=O)(=O)c2ccc(Br)cc2)CC1 (configuration not stated)	-2.97% (inactive)
CCC(C(=O)NCCC(C)C)N(Cc1ccccc1Cl)C(=O)c1snc(C(N)=O)c1N (configuration not stated)	-2.16% (inactive)
O=c1ccc2c(-c3ccccc3S(=O)(=O)O)c3ccc(O)c(O)c3oc-2c1O	9.92% (active)
COc1ccc(C(=O)NCc2ccc(C)cc2)cc1S(=O)(=O)N1CCCC1	-1.31% (inactive)
CCN1CCN(CCNC(=O)c2ccc(/C=C3/Sc4ccccc4N(Cc4cccc(C)c4)C3=O)cc2)CC1	10.1% (active)
O=Cc1c(Nc2ccccc2Cl)nc2ccccn2c1=O	-0.13% (inactive)
O=C(O)c1n[nH]nc1-c1ccccc1	50.7% (active)

Source: PubChem BioAssay AID1987 (The Scripps Research Institute Molecular Screening Center, 2009)
